Values joined by “and” are separate entries in the source; they are usually repeats but may differ in a detail not shown here. Equal values may be shown once. Records with an inconclusive call do not appear. Active and inactive are the calls of the source. Calls follow the shape of the dose curve; as a rule, active = well fitted curve in the direction sought with a large enough effect; inconclusive = small, poorly fitted or top-dose-only effect, or another doubt; inactive = no such curve, though single readings can be large; an effect the other way counts as inactive or inconclusive.
Tests used:
[1] = qHTS assay for measurement of the activity of small molecule inhibitors on Zika virus induced Caspase-3 activity in human astrocytoma cells (AID 1224859); also: potency is read from the fitted curve at half-maximal effect
Method in brief: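 Percent inhibition of virus-induced caspase-3/7 signal is calculated against uninfected and ZIKV-infected control cells. Cells are SNB-19, infected at 2 FFU/cell for 6 h after 1 h compound exposure.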

[2] = qHTS Screen of the MIPE 4.0 Collection Against Ewings Sarcoma (RDES) (AID 1259252); also: nearly all actives have a fitted effect of over 35% in size; also: potency is read from the fitted curve at half-maximal effect
Method in brief: (§1)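 Here, cells in 5% FBS RPMI were exposed for two days (48 h) to compound dilutions added four hours after plating. ATP-based CellTiter-Glo luminescence measured viability, normalized to vehicle and no-cell blanks.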

[3] = qHTS Screen of the MIPE 4.0 Collection Against Ewings Sarcoma (TC71) (AID 1259253); also: nearly all actives have a fitted effect of over 40% in size; also: potency is read from the fitted curve at half-maximal effect
Method in brief: as §1

[4] = qHTS Screen of the MIPE 4.0 Collection Against Ewings Sarcoma (EW8) (AID 1259255); also: nearly all actives have a fitted effect of over 35% in size; also: potency is read from the fitted curve at half-maximal effect
Method in brief: as §1

[5] = qHTS Screen of the MIPE 4.0 Collection Against Ewings Sarcoma (TC32) (AID 1259256); also: nearly all actives have a fitted effect of over 45% in size; also: potency is read from the fitted curve at half-maximal effect
Method in brief: as §1

[6] = P-glycoprotein substrates identified in KB-8-5-11 adenocarcinoma cell line, qHTS therapeutic library screen (AID 1346987); also: nearly all actives have a fitted effect of over 65% in size; also: potency is read from the fitted curve at half-maximal effect
Method in brief: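 KB-8-5-11, a colchicine-selected P-gp-overexpressing KB-3-1 subline, was grown without colchicine for the assay. Cells were seeded at 500 cells/well, dosed in concentration-response and incubated 72 h at 37 degree C, 5% CO2. Viability was read by CellTiter-Glo luminescence.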

[7] = P-glycoprotein substrates identified in KB-3-1 adenocarcinoma cell line, qHTS therapeutic library screen (AID 1346986); also: nearly all actives have a fitted effect of over 60% in size;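 also: potency is read from the fitted curve at half-maximal effect; potency is for cytotoxicity meaning loss of cell viability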
Method in brief: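 Resistance attributable to P-gp was assessed by comparing AC50 in KB-8-5-11 with parental KB-3-1 and by tariquidar reversal. Cells were exposed 72 h and viability read by CellTiter-Glo.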

[8] = NS1 protein of Zika virus - qHTS assay to identify small molecule inhibitors in human HEK 293 cells (AID 1347053); also: nearly all actives have a fitted effect of over 55% in size; also: potency is read from the fitted curve at half-maximal effect
Method in brief: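 Following 20 h seeding, HEK 293 cells took compound, then 1 h later ZIKV MR766 (MOI = 0.5). Incubation ran 24 h at 37 C before TR-FRET detection of NS1; a drop in signal indicates inhibition.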

[9] = Identifying Small Molecule Inhibitors of Pancreatic Cancer Stem Cells (A278, Adherent) (AID 1259361);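 also: viability read after 48 h compound exposure; nearly all actives have a fitted effect of over 35% in size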
Method in brief: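 Luminescent ATP readout (CellTiter-Glo) quantifies surviving cells after a 48 h drug incubation. Normalization uses DMSO wells as no inhibition and media-only wells as full inhibition; bortezomib served as positive control.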

Compound	Potency [1]	Potency [2]	Potency [3]	Potency [4]	Potency [5]	Potency [6]	Potency [7]	Potency [8]	IC50 (viability decrease) [9]
Cn1c2ccccc2c2c3c(c4c5ccccc5n(CCC#N)c4c21)CNC3=O	inactive	935 nM (active)	1180 nM (active)	8330 nM (active)	4690 nM (active)	5.8 µM (active)	–	–	–
COc1c(OCCCN2CCOCC2)ccc2c3n(c(=NC(=O)c4cnc(N)nc4)nc12)CCN3	inactive	57.5 nM (active)	1820 nM (active)	724 nM (active)	457 nM (active)	0.15 µM (active)	–	–	–
Cc1cn2cc(C(=O)N(C)CCO)cc(N[C@@H]3CCOc4cccc(C)c43)c2n1	inactive	inactive	inactive	inactive	inactive	inactive	inactive	inactive	–
CCn1nnc2c(N3CCOCC3)nc(-c3ccc(NC(=O)Nc4ccc(C(=O)N5CCN(C)CC5)cc4)cc3)nc21	inactive	14.8 nM (active)	41.8 nM (active)	6.6 nM (active)	7.4 nM (active)	–	58 nM (active)	–	–
CCCn1c(=O)c2[nH]c(-c3cnn(Cc4cccc(C(F)(F)F)c4)c3)nc2n(CC)c1=O	inactive	inactive	inactive	inactive	inactive	inactive	inactive	inactive	–
COc1cc2c(Nc3ccc(NC(=O)c4ccccc4)cc3)ncnc2cc1OCCCN1CCOCC1	inactive	23500 nM (active)	16600 nM (active)	1050 nM (active)	3320 nM (active)	inactive	–	–	–
CN(C)CC(C)(C)CNc1nn2c(-c3ccccc3)nnc2cc1C1CCC1	inactive	418 nM (active)	1050 nM (active)	469 nM (active)	469 nM (active)	inactive	inactive	inactive	–
Cc1c(CN2CCN(S(C)(=O)=O)CC2)sc2c(N3CCOCC3)nc(-c3cnc(N)nc3)nc12	inactive	59 nM (active)	66.2 nM (active)	66.2 nM (active)	37.2 nM (active)	41.8 nM (active) and 291 nM (active)	–	–	–
C#Cc1cccc(Nc2ncnc3cc(OC)c(OCCCCCCC(=O)NO)cc23)c1	inactive	20.9 nM (active)	74.3 nM (active)	59 nM (active)	37.2 nM (active)	10.5 µM (active) and 14.6 µM (active)	–	inactive	1180 nM (active)
Cc1cc(C(=O)N2CCN(c3cccc(Cl)c3)CC2)n(-c2ccccc2)n1	inactive	743 nM (active)	6620 nM (active)	1180 nM (active)	inactive	372 nM (active) and 1.3 µM (active)	–	–	–
CNC(=O)c1nn(C)c2c1C(C)(C)Cc1cnc(Nc3ccc(N4CCN(C)CC4)cc3)nc1-2	inactive	1660 nM (active)	1870 nM (active)	2960 nM (active)	2350 nM (active)	2.35 µM (active) and 1.46 µM (active)	–	–	–
Fc1cc(-c2cccc3ncc(-c4cnn(C5CCNCC5)c4)nc23)cc(F)c1CN1CCOCC1	inactive	20900 nM (active)	20900 nM (active)	20900 nM (active)	18700 nM (active)	20.9 µM (active) and 20.6 µM (active)	–	20900 nM (active)	20900 nM (active)
COc1cc2nccc(Oc3ccc(NC(=O)C4(C(=O)Nc5ccc(F)cc5)CC4)cc3)c2cc1OC	inactive	1320 nM (active)	2350 nM (active)	1050 nM (active)	1660 nM (active)	16.6 µM (active) and 9.2 µM (active)	–	–	–
Cc1c(Cn2c(C)nc3c(C(=O)O)cc(N4CCOCC4)cc32)cccc1C(F)(F)F	inactive	14800 nM (active)	10500 nM (active)	11800 nM (active)	14800 nM (active)	inactive	inactive	inactive	–
CC(O)C1C(=O)N2C(C(=O)O)=C(SC3CNC(C(=O)N(C)C)C3)C(C)C12 (stereo not given)	inactive	inactive	inactive	inactive	inactive	inactive	inactive	inactive	–
CNC(=O)c1ccc(N2C(=S)N(c3cnc(C#N)c(C(F)(F)F)c3)C(=O)C23CCC3)cc1F	inactive	1180 nM (active)	2960 nM (active)	8330 nM (active)	8330 nM (active)	inactive	inactive	inactive	–

Compound	Potency [1]	Potency [2]	Potency [3]	Potency [4]	Potency [5]	Potency [6]	Potency [7]	Potency [8]	IC50 (viability decrease) [9]
CN[C@H]1CCc2cc(OC)c(OC)c(OC)c2-c2ccc(OC)c(=O)cc21	inactive	2.1 nM (active)	3.3 nM (active)	1.9 nM (active)	inactive	18.7 nM (active) and 1.16 µM (active)	–	8.3 nM (active)	–
CC[C@H]1CN2CCc3cc(OC)c(OC)cc3[C@H]2C[C@@H]1C[C@@H]1NCCc2cc(OC)c(OC)cc21	inactive	93.5 nM (active)	59 nM (active)	66.2 nM (active)	74.3 nM (active)	1.18 µM (active)	–	118 nM (active)	–
Cc1nc(Nc2n[nH]c3c2CN(C(=O)N[C@H](CN(C)C)c2ccccc2)C3(C)C)c2sccc2n1	inactive	3320 nM (active)	1320 nM (active)	2640 nM (active)	7430 nM (active)	inactive	–	13200 nM (active)	–
COc1cc2c(cc1-c1c(C)noc1C)ncc1[nH]c(=O)n([C@H](C)c3ccccn3)c12	inactive	6620 nM (active)	4690 nM (active)	18700 nM (active)	4690 nM (active)	–	–	inactive	–
Cc1cc(Nc2ncnc3ccc(-c4ccc(CNCCS(C)(=O)=O)o4)cc23)ccc1Oc1ccn2ncnc2c1	inactive	18700 nM (active)	14800 nM (active)	16600 nM (active)	16600 nM (active)	inactive	–	inactive	–
CN(C)Cc1c(C(=O)NCCOc2ccc(C(=O)NO)cc2)oc2ccccc12	inactive	1050 nM (active)	935 nM (active)	1050 nM (active)	833 nM (active)	–	–	inactive	–
NC(=O)c1cccc2cn(-c3ccc([C@@H]4CCCNC4)cc3)nc12	inactive	1870 nM (active)	3720 nM (active)	7430 nM (active)	2350 nM (active)	inactive	–	11800 nM (active)	–
CC(C)CC(=O)Nc1n[nH]c2c1CN(C(=O)C1CCN(C)CC1)C2(C)C	inactive	296 nM (active)	743 nM (active)	1320 nM (active)	833 nM (active)	–	–	26400 nM (active)	–
Nc1cccc(-c2cc3c(Oc4cccc(O)c4)ncnc3[nH]2)c1	inactive	2350 nM (active)	4180 nM (active)	3320 nM (active)	2960 nM (active)	–	–	inactive	–
COc1cc2c(NC3CCN(C(C)C)CC3)nc(C3CCCCC3)nc2cc1OCCCN1CCCC1	inactive	7430 nM (active)	7430 nM (active)	5900 nM (active)	5260 nM (active)	–	–	inactive	–
C[C@H]1C[C@@H]2[C@@H]([C@@H](O)C[C@@]3(C)[C@H]2CC[C@]3(O)C(=O)CO)[C@@]2(C)C=CC(=O)C=C12	inactive	inactive	inactive	inactive	inactive	inactive	–	inactive	–
CCS(=O)(=O)c1cccc(-c2cc(C(=O)NC3CCN(C)CC3)c(C)c3[nH]c4ncc(C)cc4c23)c1	inactive	743 nM (active)	3320 nM (active)	118 nM (active)	235 nM (active)	inactive	–	13200 nM (active)	–
CCCNC(=O)Nc1ccc(Oc2ncnc3cc(OC)c(OC)cc23)cc1Cl	inactive	inactive	inactive	inactive	inactive	–	–	inactive	–
COc1cccc(-c2ccc(NC(=O)C3=C(C(=O)O)CCC3)c(F)c2)c1	2350 nM (active)	14800 nM (active)	11800 nM (active)	9350 nM (active)	16600 nM (active)	–	–	2090 nM (active)	–
O=C(Cc1ccc(-c2ccc(OCCN3CCOCC3)cc2)cn1)NCc1ccccc1	inactive	23.5 nM (active)	37.2 nM (active)	23.5 nM (active)	23.5 nM (active)	18.7 nM (active) and 580 nM (active)	–	74.3 nM (active)	–

Source: PubChem BioAssay (NCATS)
